Source: PubChem (National Center for Advancing Translational Sciences (NCATS))
The entries come from a sample that favours hits as a whole.
Giardia FBPA inh – qHTS Assay for Inhibitors of Fructose-1,6-bisphosphate Aldolase from Giardia Lamblia; A8B2U2; purified Giardia FBPA; Potency, µM (highest dose often 59.6 µM), for inactives: at the top dose activity, negative = inhibition, most hits filed as inhibitors; 290,000 compounds, 0.71% hits; AID 2451, 2010; also: potency is read from the fitted curve at half-maximal effect; % is scaled to controls: 0 for no effect and ±100 for the full control effect; nearly all actives have a fitted effect of over 55% in size
Target sequence (A8B2U2 whole entry, looked up): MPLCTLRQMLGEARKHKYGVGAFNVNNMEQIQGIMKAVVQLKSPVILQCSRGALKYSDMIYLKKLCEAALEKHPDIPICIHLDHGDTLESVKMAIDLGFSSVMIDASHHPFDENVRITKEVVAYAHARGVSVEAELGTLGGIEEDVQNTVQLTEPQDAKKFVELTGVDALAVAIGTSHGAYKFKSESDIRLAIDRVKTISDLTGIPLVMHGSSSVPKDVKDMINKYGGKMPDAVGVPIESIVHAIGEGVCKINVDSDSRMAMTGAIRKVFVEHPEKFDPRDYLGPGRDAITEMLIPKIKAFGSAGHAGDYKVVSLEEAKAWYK
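40 nM FBPA preincubated 10 min at RT with compound (up to 57.5 uM final), then substrate plus GAPDH/TPI/NAD/arsenate coupling and diaphorase/resazurin added. Fluorescence read after 20 min at RT, 525/598 nm.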
RE007 growth inh – qHTS Assay for Inhibitors of the HIV-1 protein Vpr | Potency, µM (series often up to 92.2 µM), without a hit: at the top dose activity change, negative = less growth, most hits filed as inhibitors | S. pombe RE007 Vpr strain, BacTiter-Glo ATP luminescence, 24 h | 360,000 compounds, 0.21% hits; active = well fitted falling curve with a large enough effect; also: potency is read from the fitted curve at half-maximal effect; % is scaled to controls: 0 for no effect and ±100 for the full control effect; nearly all actives have a fitted effect of over 50% in size
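Fission yeast RE007 carrying one integrated HIV-1 vpr copy, seeded at OD 0.01 in PMG+AL medium with 23 nL pinned compound. Grown 24 h at 30 degrees; viability read by BacTiter-Glo luminescence after 5 min.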
LmPK inhibitor – qHTS Assay for Inhibitors of Leishmania Mexicana Pyruvate Kinase (LmPK). Q27686. purified LmPK, Kinase-Glo ATP luminescence, 1 h. Potency, µM (titrated, usually from 57.5 µM), inactives show at the top dose activity change, negative = inhibition, actives largely listed as inhibitors. 290,000 compounds, 0.37% hits. AID 1721, 2009; also: potency is read from the fitted curve at half-maximal effect; % is scaled to controls: 0 for no effect and ±100 for the full control effect
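Purified LmPK (0.1 nM) with 0.5 mM PEP and 0.1 mM ADP in imidazole buffer pH 7.2 with MgCl2/KCl, 1 h at room temperature. ATP formed was read by luciferase luminescence and normalized to no-enzyme and uninhibited controls.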
Cycloheximide cs – Cycloheximide Counterscreen for Small Molecule Inhibitors of Shiga Toxin. cell reporter, cycloheximide protein synthesis inhibition counterscreen. max response, %. 300,000 compounds, 12% hits. AID 2314, 2010; in the data active = max response mostly above about 13%, no sharp cut-off; inactive = mostly below about 14%; also: read at 38.3 µM for the half of the compounds with a filed dose; 0% is about no effect
Shiga inhibitor – A qHTS for Small Molecule Inhibitors of Shiga Toxin; Vero cells, Shiga toxin protein synthesis inhibition reporter; inhibition, % at 38.7 µM; 290,000 compounds, 9.2% hits; AID 2315, 2010; in the data active = inhibition mostly above about 28%, no sharp cut-off; inactive = mostly below about 43%; also: 0% is about no effect
Tb PYK inh – qHTS of Trypanosoma Brucei Inhibitors | pyruvate kinase (Trypanosoma brucei), Q57TT1 | TbPYK enzyme, Kinase-Glo Plus ATP luminescence, 45 min | Potency, µM (titrated, usually from 76.8 µM), for inactives: at the highest dose activity, negative = inhibition, usual class: inhibitors | 410,000 compounds, 0.12% hits; also: potency is read from the fitted curve at half-maximal effect; % is scaled to controls: 0 for no effect and ±100 for the full control effect; nearly all actives have a fitted effect of over 50% in size
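Assay buffer: 50 mM TEA pH 7.2, 100 mM KCl, 10 mM MgCl2, 0.05% BSA, 0.01% Tween-20. Pyruvate kinase from T. brucei plus substrate met compound, then ADP (130 uM final). Luminescence was read post 45 min RT.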
* = called active by the depositor; u = inconclusive; x = not tested or not shown; + = active, no number; [ ] = another dose, or the depositor's remark. Unless noted, calls follow the shape of the dose curve; as a rule, active = well fitted curve in the direction sought with a large enough effect; inconclusive = small, poorly fitted or top-dose-only effect, or another doubt; inactive = no such curve, though single readings can be large; an effect the other way counts as inactive or inconclusive.

SMILES	Giardia FBPA inh	RE007 growth inh	LmPK inhibitor	Cycloheximide cs	Shiga inhibitor	Tb PYK inh
Cc1ccc(NC(=O)N(CCC(=O)O)Cc2ccccc2)cc1	5%	6%	1%	-1	-9	1%
CCCn1c(SCC(=O)N(C)CC(=O)Nc2ccc(Cl)cc2)n[nH]c1=O	x	9%	x	x	x	-7%
O=C(COC(=O)c1cccnc1SC(F)F)NC1CC1	x	6%	x	x	x	-8%
CCc1c(C)sc(NC(=S)Nc2cccnc2)c1C(=O)OC	u	-3%	6%	-2	22*	1%
COc1ccccc1Nc1ccc(C(=O)NC2CCCCC2)cn1	-5%	-10%	0%	19*	31*	1%
Cc1ccc(Nc2nc(-c3sc(NC(=O)c4cccc(Cl)c4)nc3C)cs2)cc1	0%	x	-4%	17	1	x
CN(C)CCN(C(=O)c1ccc(N2C(=O)CCC2=O)cc1)c1nc2cc3c(cc2s1)OCCO3	-11%	x	0%	38*	60*	x
Cc1cc(C)cc(N2C(=O)CC(c3ccccc3)CC2=O)c1	x	4%	x	x	x	-1%
CC(c1ccc(F)cc1)n1c(Cn2ncc3ccccc3c2=O)n[nH]c1=S (stereo unspecified)	6%	18%	6%	1	-17	13µM*
C=CCNC(=O)Cn1nnc(-c2ccc(-c3ccc(OC)cc3)cc2)n1	3%	-2%	0%	23*	51*	-2%
O=C(NCc1nc2ccccc2[nH]1)C1=C[C@@H](c2ccccc2)C[C@@H](OCc2ccc(CO)cc2)O1	0%	-18%	10%	6	4	-6%
C=CCn1c(C)nc2ccccc2c1=O	4%	9%	8%	5	-5	6%
CCOC(=O)/C(C)=N/Nc1nc(-c2ccc(NC(C)=O)cc2)cs1	u	-14%	-5%	18*	17	-10%
OC(CNCC(c1ccc(Cl)cc1Cl)c1c[nH]c2ccccc12)c1ccccc1 (stereo unspecified)	-5%	-26%	-2%	-2	-22	-18%
O=[N+]([O-])c1cc(-c2nc(-c3ccccc3)no2)ccc1N1CCCC1	x	x	x	x	x	0%
CCC(Sc1ncc(S(=O)(=O)c2ccc(C)cc2)c(=O)[nH]1)C(=O)Nc1cc(C)ccc1C (stereo unspecified)	x	x	x	x	x	6%
O=c1cc(CN2CCN(c3ccccc3)CC2)c2ccccc2o1	x	29%	x	x	x	3%
Cc1cc(-c2ccccc2)nc(N/N=C/c2cccnc2)n1	1%	1%	-20%	2	22	0%
O=C(Nc1sc2c(c1C(=O)O)CCCC2)c1ccc(F)cc1	u	u	-2%	33*	49*	10%
O=S(=O)(Nc1cccc2ncccc12)c1cccs1	u	-3%	5%	29*	6	4%
N/C(=N\OC(=O)COc1ccc(Cl)cc1Cl)c1ccccn1	1%	9%	-19%	35*	48*	0%
CCCCOC(=O)Nc1ccc(N(C)C)cc1	-1%	-18%	-10%	80*	116*	-25%
O=C(Cn1c(=O)oc2cc(S(=O)(=O)N3CCCCCC3)ccc21)NCc1ccccc1Cl	x	x	x	x	x	1%[15.4 µM]
Cc1ccnn1CCC(=O)N1CCCC(CCC(=O)NCc2ccccc2F)C1 (stereo unspecified)	2%	-17%	4%	2	15	-8%
OC[C@@H]1CN(Cc2ccco2)C[C@H](n2cnc3c(NC4CC4)ncnc32)O1	x	3%	x	x	x	-1%
SMILES	Giardia FBPA inh	RE007 growth inh	LmPK inhibitor	Cycloheximide cs	Shiga inhibitor	Tb PYK inh
N/C(=N\OC(=O)C1CCCCC1)c1cccc(Br)c1	4%	4%	-6%	-3	-7	-11%
CCOC(=O)N1CCC(NC(=O)c2cc(COc3c(C)cccc3C)on2)CC1	x	2%	10%	14*	9	-4%
COc1ccccc1-c1ccc(SCC(=O)NCCc2ccccc2)nn1	-3%	10%	15%	-2	18	-11%
COc1ccc(/C=N/NC(=O)OC(C)(C)C)cc1OC	5%	6%	-5%	14*	+	5%
Cc1cccc(-n2c(C)nc3c(cnn3-c3ccc(F)cc3)c2=O)c1	-1%	25%	-4%	39*	31	0%
O=C(CCn1cccc1)N1CCc2ccccc21	-1%	u	-3%	53*	17	0%
COc1ccc(-c2csc(NC(=O)C3CC(=O)N(Cc4ccco4)C3)n2)cc1 (stereo unspecified)	-5%	-5%	1%	10	13	3%
O=C(Nc1ccc(NC(=O)C2CC2)cc1)c1cccs1	-16%	-4%	-2%	43*	67*	-5%
Cc1cccc(C)c1OCc1cc(C(=O)NCC2CC2)no1	x	10%	-5%	10*	88	1%
Cc1cc(O)c(C)c2sc(N)nc12	-16%	x	x	-5	-9	x
O=C(NC(=S)Nc1nc2ccc(F)cc2s1)c1ccco1	u	-10%	9%[11.5 µM]	32*	90*	4%
NNc1nc(-c2ccccc2Cl)nc2sc3c(c12)CCCC3	-20%	3%	3%	46*	52*	3%
CC(C)CCNC(=O)CN(C(=O)CCC(=O)Nc1ccccn1)c1ccc2c(c1)OCCO2	0%	10%	-4%	22*	56*	-2%
Cc1cc(C)n2nc(C(=O)Nc3ccc4c(c3)OCO4)cc2n1	u	15%	-9%	34*	70*	-13%
CC(C)(C)C(=O)Cn1ncc(N2CCOCC2)c(Cl)c1=O	8%	x	-6%	17*	32*	3%
COc1ccc(C2=NC(=O)/C(=C\c3cc(OC)c(OC)c(OC)c3)O2)cc1	-5%	0%	5%	2	13	-13%
O=S1(=O)CCC(NC(=S)Nc2ccc3ccccc3c2)C1 (stereo unspecified)	-3%	3%	3%	27*	43*	-5%
O=S(=O)(/N=C(/c1ccccc1)N1CCCCC1)c1ccccc1	6%	-3%	-3%	-1	-5	0%
C/C=N/NC(=O)CCNC(=O)c1ccccc1	-5%	0%	-1%	5	12	-7%
COc1ccc(Cl)cc1NC(=O)C/C(C)=N/NC(=O)c1ccccc1Cl	1%	-18%	5%	12	x	0%
O=C(COc1ccccc1[N+](=O)[O-])N(Cc1cccc(Br)c1)C1CCS(=O)(=O)C1 (stereo unspecified)	x	-11%	-10%	-7	-1	1%
COc1ccc(Cc2noc(-c3ccccc3)n2)cc1OC	6%	2%	7%	11	59	-17%
CCOC1=CC2=C(C(=O)C(Cl)=CC2=O)[C@@H]2CN(S(=O)(=O)c3ccc(C)cc3)[C@@H](c3ccccc3)[C@H]12	x	6%	x	x	x	2.5µM*
